NPC1 promoter act – NPC1 promoter activation. actives 2.4% (n = 320,000). Huh7 NPC1 promoter luciferase reporter, 24 h. Potency, µM (top dose mostly 9.22 µM), without a hit: at the top dose activation, most hits filed as activators; further: % of control where 0% means no effect; nearly all actives have a fitted effect of over 60% in size
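Readout is luciferase luminescence, reflecting NPC1 promoter activation in stably transfected Huh7 cells after 24 h compound exposure at 37 °C in reduced-serum medium with 10% FBS.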
SMN2 splice enh – increases expression of the SMN2 splice variant; HEK293 SMN2-luciferase splicing reporter, luminescence, 30-36 h; actives 2.8% (n = 210,000); Potency, µM (titrated, usually from 46.1 µM), inactives show at the top dose activity change, positive = activation, most hits filed as activators; AID 1458; further: % of control where 0% means no effect; nearly all actives have a fitted effect of over 55% in size
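HEK293 cells carry an SMN2 […]–luciferase reporter in which exon 7 inclusion puts luciferase in frame. Cells were plated 10-12 h before compound addition, then incubated 30-36 h at 37C. ONE-Glo luminescence was read; sodium butyrate at 4.5 mM final served as control.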
p53 reactivator – restores transcriptional activity of mutant p53 | H1299 p53-A138V BP100-luciferase reporter, luminescence, 24 h | Potency, µM (highest dose often 92.2 µM), for inactives: top-dose activity change, positive = activation, actives largely listed as activators | actives 0.063% (n = 320,000); further: % of control where 0% means no effect; nearly all actives have a fitted effect of over 45% in size
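H1299 (p53-null), stable ts p53-A138V + BP100-Luc; 1000 cells/well, Opti-MEM/10% FBS; cpd 4 pt, 1:5; 24 h, 37 deg C, 5% CO2; detection reagent 10 min RT; luminescence.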
FLuc counter – firefly luciferase modulation, counter-screen for miR-21 project; actives 6.9% (n = 360,000); Potency, µM (titrated, usually from 57.5 µM), for the others: at the top dose activity change, negative = inhibition, hits mostly inhibitors; purified FLuc, Km substrates, luminescence inhibition;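 further: plate controls were vehicle for no effect and reference inhibitor for full effect; nearly all actives have a fitted effect of over 55% in size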
Target sequence (P08659 whole entry, looked up): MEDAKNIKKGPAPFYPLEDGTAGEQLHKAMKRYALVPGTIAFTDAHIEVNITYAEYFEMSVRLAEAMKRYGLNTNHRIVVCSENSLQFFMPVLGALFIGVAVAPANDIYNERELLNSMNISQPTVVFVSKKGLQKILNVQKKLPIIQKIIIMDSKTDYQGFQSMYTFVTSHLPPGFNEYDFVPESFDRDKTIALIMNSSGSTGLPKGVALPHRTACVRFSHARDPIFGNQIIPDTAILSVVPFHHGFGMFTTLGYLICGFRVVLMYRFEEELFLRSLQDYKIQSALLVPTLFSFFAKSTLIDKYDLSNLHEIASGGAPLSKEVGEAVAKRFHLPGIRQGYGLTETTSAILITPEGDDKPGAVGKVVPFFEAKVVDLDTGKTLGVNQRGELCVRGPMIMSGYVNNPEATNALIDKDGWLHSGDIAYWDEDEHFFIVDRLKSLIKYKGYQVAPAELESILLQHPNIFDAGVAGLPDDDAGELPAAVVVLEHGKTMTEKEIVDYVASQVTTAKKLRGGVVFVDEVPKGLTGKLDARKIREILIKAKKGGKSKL
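Purified P. pyralis luciferase, 10 nM final, with Km-level 10 uM D-luciferin and 10 uM ATP in 50 mM Tris acetate pH 7.5, 10 mM Mg acetate, 0.01% Tween-20, 0.05% BSA; 6-point qHTS titration about 60 µM downward; luminescence read.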
Rab9 prom act – activators of Rab9 promoter | Huh7 Rab9 promoter-luciferase reporter, luminescence, 24 h | Potency, µM (top dose mostly 9.22 µM), without a hit: at the top dose activation, negative = inhibition, most hits filed as activators | actives 2.8% (n = 320,000) | AID 485297; further: % of control where 0% means no effect; nearly all actives have a fitted effect of over 60% in size
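Huh7 cells stably carrying a Rab9 promoter-luciferase reporter, 1500 cells per well in OP-MEM I with 10% FBS, treated with compound 24 hours at 37C. Luciferase activity read by luminescence after 10 minutes with Amplite reagent.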
ELG1 genotoxic – induces genotoxicity in HEK293T cells with luciferase-tagged ELG1. actives 1.3% (n = 330,000). AID 504466. Potency, µM (top dose mostly 46 µM), for the others: at the top dose activity change, positive = activation, usual class: activators. HEK293T ELG1-luciferase reporter, luminescence, 16 h; further: % of control where 0% means no effect; nearly all actives have a fitted effect of over 60% in size
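HEK293T cells expressing luciferase-tagged ELG1 were exposed to compound or DMSO vehicle for 16 hr at 37 °C and 5% CO2. Luciferase activity was then measured with ONE-Glo after 30 min at room temperature.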
An asterisk follows results filed as active; u = inconclusive; x = no result given; [ ] = dose if it differs, or a comment. An excerpt weighted towards active compounds, which were near 7.4% of everything screened. The call rests on the fitted dose curve; in most records, active means well fitted curve in the direction sought with a large enough effect; inconclusive means small, poorly fitted or top-dose-only effect, or another doubt; inactive means no such curve, though single readings can be large; an effect the other way counts as inactive or inconclusive. Potency means the concentration at half of the fitted maximal effect.

SMILES | NPC1 promoter act | SMN2 splice enh | p53 reactivator | FLuc counter | Rab9 prom act | ELG1 genotoxic
Cc1ccc(-n2ncc3c(NCCCN4CCOCC4)ncnc32)c(C)c1 | 1.4% | -8.1% | 0.3% | -1.1% | -7.1% | -2.1%
COc1ccc(/C=C/C(=O)NC2=NCCS2)cc1OC | 2.82µM* | u | 3.2% | -10.9% | 3.98µM* | u
Cc1ccc(-c2nc3ccccn3c2Nc2ccc3c(c2)OCO3)cc1 | x | -6.4% | x | u | x | x
COc1cccc2cc(-c3nnc(Nc4ccccc4C)s3)c(=O)oc12 | x | x | x | 0.338µM* | x | x
COc1ccc(Br)cc1CNC(=O)c1cnc2sc(N3CCCC3)nn2c1=O | x | x | x | -2.1% | x | x
O=C(O)c1cc(Cl)nc2ccccc12 | 0.2% | x | 0.6% | -5.6% | -3.1% | -0.5%
CCCCc1ccc(NC(=O)C2CCCO2)cc1 (centres undefined) | 1.58µM* | 10µM* | x | 13.5µM* | 2.24µM* | u
CCOC(=O)c1ccc(NC(=S)NNC(=O)c2cc(-c3cccnc3)nc3ccccc23)cc1 | 3.8% | x | -2.1% | 21.3µM* | 11.1% | -16.7%
CCN1C(=O)c2ccc(C(=O)O)cc2C1=O | -1.5% | 2.2% | -1.9% | -0.6% | -2.0% | 0.9%
Cc1ccc(N=C(c2cccs2)N2CCOCC2)cc1 | 5.5% | 17.8µM* | 9.2% | 4.4% | 24.1% | u
CCCCCCC1CCC(c2nc(-c3ccncc3)no2)CC1 (centres undefined) | -0.3% | -4.4% | 1.5% | 0.2% | -1.2% | -1.0%
COc1cccc(Nc2cc(C)c3ccccc3n2)c1 | 24.7% | x | 20.7% | 23.9µM* | -3.4%[1.84 µM] | u
COc1ccc2oc(C(=O)OCC(=O)N3CCCCC3C)c(C)c2c1 (centres undefined) | x | x | u | x | x | 10.0%
CCOc1ccc(-n2nc(CO)c(C(=O)NCc3cccs3)n2)cc1 | x | -10.4% | x | 19µM* | x | x
Cc1ccc2nc(-c3ccc(Cl)c(NC(=O)c4cccc([N+](=O)[O-])c4C)c3)oc2c1 | x | 2.4% | x | -19.8% | x | x
COc1ccc(-c2cccc(C(=O)Nc3ccc(OC)c(OC)c3)c2)cc1 | -8.8% | -23.1% | 2.1% | 10.7µM* | -0.5% | 0.2%
Cc1ccc(-c2noc(-c3cc4ccccc4oc3=O)n2)cc1 | 25.1% | -6.6% | 26.7% | 6.01µM* | 20.7% | u
Cc1ccc(C(=O)/C=C/NNC(=O)c2ccccc2O)cc1 | 10.1% | x | x | 26.9µM* | 6.6% | -4.9%
COc1ccc(/C=N/NC(=O)c2cccc(NC(=O)c3ccc(F)cc3)c2)c(C(=O)O)c1OC | 7.8% | -11.5% | 14.1% | u | 1.7% | -9.5%
Cc1nn(-c2ccccc2)c(C)c1C(=O)Oc1ccccc1 | 28.4% | x | 4.8% | 16.9µM* | u | 15.5%
CCOC(=O)N1CCc2c(sc3c2c(=O)n(CCc2ccccc2)c(=O)n3CC(=O)Nc2ccccc2C)C1 | x | -9.5% | x | -0.3% | x | x
N=c1n(N)c2ccccc2n1CC(=O)c1ccc(Br)cc1 | 27.8% | x | x | u | u | 13.0%
Cc1nc2ccn(Cc3ccccc3)c(=O)c2cc1C(=O)Nc1ccc(F)cc1Cl | x | x | x | 4.2% | x | x
COC(=O)c1ccccc1NC(=O)c1ccc(-c2cccc(Cl)c2)o1 | u | 10µM* | 7.3% | 3.0% | 19.3% | u
Cc1ccc(-c2nc3ncccc3o2)cc1NC(=O)c1ccc(-c2cccc(Cl)c2C)o1 | x | -4.1% | x | -15.0% | x | x
SMILES | NPC1 promoter act | SMN2 splice enh | p53 reactivator | FLuc counter | Rab9 prom act | ELG1 genotoxic
COc1ccc(NC(=O)CSCC(=O)Nc2sccc2C#N)cc1 | -4.1% | x | -3.0% | -8.6% | -0.9% | 9.8%
CC(=O)c1cnc2cc(-c3ccc(C)cc3)nn2c1C | u | 11.2µM* | u | 3.38µM* | 3.55µM* | 7.31µM*
Cc1ccc(C(=O)O)c(C(=O)Nc2nc(C)cs2)c1 | -0.1% | -7.6% | 18.7% | -1.3% | -1.4% | 1.0%
COc1ccc(-c2ccc(SCC(=O)N3c4ccccc4CC3C)nn2)cc1OC (centres undefined) | 11.5% | u | -11.3% | 4.26µM* | -2.2% | -4.4%
O=C(Nc1cccc(F)c1)N1CC[C@@]2(CCCN(C(=O)c3ccncc3)C2)C1 | x | -8.4% | x | x | x | x
Cc1cc(C(=O)COC(=O)c2cc(O)c3ccccc3c2O)c(C)n1CC1CCCO1 (centres undefined) | 8.4% | 0.7% | 22.3% | 19µM* | 12.8% | 1.6%
CN(C)c1ccc(/C=C/C(=O)c2cc(Cl)ccc2O)cc1 | u | x | 9.6% | 9.53µM* | 2.0% | 0.2%
CC(C)c1ccc2c(c1)CCC1C(C)(C(N)=O)CCCC21C (centres undefined) | x | -0.3% | x | x | x | x
COc1ccc2oc(C(=O)C3CC3)c(N)c2c1 | u | u | u | 13.5µM* | u | u
CCS(=O)(=O)c1ccc(-c2csc(-c3ccccc3)n2)c(Cl)c1Cl | 8.2% | -50.2% | 11.4% | 23.9µM* | -1.0% | 20.6µM*
CC1(C)CC[C@]2(C(=O)O)C(O)C[C@@]3(C)C(=CCC4[C@@]5(C)CCC(O)C(C)(C)C5CC[C@@]43C)C2C1 (some centres undefined) | x | 4.2% | x | x | x | x
O=C1C(C=Nc2ccc(F)cc2)=C(O)c2ccccc21 | 0.355µM* | x | u | 0.269µM* | 0.794µM* | u
CCCCNC(=O)Nc1nc2ccc(CC)cc2s1 | u | u | 1.6% | 6.75µM* | u | u
O=C1N=c2ccccc2=C1c1sc(Nc2cccc(O)c2)nc1O | 15.3% | x | x | 19µM* | 5.0% | 15.8%
COc1ccc(NC(=O)COC(=O)CO/N=C(\C)c2ccc3c(c2)OCO3)cc1S(N)(=O)=O | -2.5% | x | -9.4% | -18.5% | 4.2% | 3.0%
CCOC(=O)N1CCC(NC(=O)c2ccc3c(Cl)c4c(nc3c2)CCCC4)CC1 | -2.9% | -22.2% | 4.0% | -1.7% | -4.0% | -3.8%
Fc1ccc(N=Cc2ccc[nH]2)cc1 | -0.3% | x | 0.4% | -9.0% | -3.9% | 1.0%
O=C(Nc1cccc(Cl)c1)NC1CCS(=O)(=O)C1 (centres undefined) | -3.7% | x | -0.7% | -0.1% | -0.4% | -3.1%
O=C(O)c1cccc(CSc2n[nH]c(-c3ccc(Cl)cc3Cl)n2)c1 | -1.9% | 3.2% | -0.2% | 26.9µM* | -0.8% | 6.7%
Cc1ccccc1NC(=O)Cn1c(=O)n(CCCCCC(=O)NCc2ccc3c(c2)OCO3)c(=O)c2sccc21 | x | -11.4% | x | 0.3% | x | x
Cc1cc2nnc(SCC(=O)Nc3ccc(F)c(Cl)c3)n2c2ccccc12 | x | -11.2% | x | 3.6% | x | x
